According to PubChem BioAssay (NCATS):
Records with an inconclusive call do not appear. Active and inactive are the calls of the source. Calls follow the shape of the dose curve; as a rule, active = well fitted curve in the direction sought with a large enough effect; inconclusive = small, poorly fitted or top-dose-only effect, or another doubt; inactive = no such curve, though single readings can be large; an effect the other way counts as inactive or inconclusive.

Experiments:
[1] = qHTS of pediatric cancer cell lines to identify multiple opportunities for drug repurposing: Confirmatory screen for U-2 OS cells (AID 1347122); also: nearly all actives have a fitted effect of over 65% in size; also: potency is read from the fitted curve at half-maximal effect
Summary of the method: (§1)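 Viability after 48 h compound treatment at 37C, 500-1,000 cells/well, read as ATP luminescence with CellTiter-Glo. Primary screens used 11-point (MIPE, 0.78 nM-46 µM) or 8-point (NPC, 0.59 nM-46 µM) final concentrations; follow-up screens used 11-point dilutions.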

[2] = qHTS of pediatric cancer cell lines to identify multiple opportunities for drug repurposing: Confirmatory screen for Rh41 cells (AID 1347123);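 also: 48 h compound exposure; nearly all actives have a fitted effect of over 60% in size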; also: potency is read from the fitted curve at half-maximal effect
Summary of the method: as §1

[3] = qHTS of pediatric cancer cell lines to identify multiple opportunities for drug repurposing: Confirmatory screen for RD cells (AID 1347124);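 also: cells exposed to compound for 48 h before viability readout; nearly all actives have a fitted effect of over 65% in size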; also: potency is read from the fitted curve at half-maximal effect
Summary of the method: as §1

[4] = qHTS of pediatric cancer cell lines to identify multiple opportunities for drug repurposing: Confirmatory screen for Rh18 cells (AID 1347125); also: nearly all actives have a fitted effect of over 55% in size; also: potency is read from the fitted curve at half-maximal effect
Summary of the method: as §1

[5] = qHTS of pediatric cancer cell lines to identify multiple opportunities for drug repurposing: Confirmatory screen for Saos-2 cells (AID 1347127); also: nearly all actives have a fitted effect of over 60% in size; also: potency is read from the fitted curve at half-maximal effect
Summary of the method: as §1

[6] = qHTS of pediatric cancer cell lines to identify multiple opportunities for drug repurposing: Confirmatory screen for OHS-50 cells (AID 1347128);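 also: compound exposure lasted 48 h at 37 degrees C; nearly all actives have a fitted effect of over 55% in size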; also: potency is read from the fitted curve at half-maximal effect
Summary of the method: as §1

[7] = qHTS of pediatric cancer cell lines to identify multiple opportunities for drug repurposing: Confirmatory screen for SK-N-SH cells (AID 1347129);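 also: cells exposed to compound for 48 h before viability read; nearly all actives have a fitted effect of over 60% in size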; also: potency is read from the fitted curve at half-maximal effect
Summary of the method: as §1

[8] = test system: Zika virus NS2B-NS3 protease; experiment: Primary screen GU AMC qHTS for Zika virus inhibitors (AID 1347154); also: nearly all actives have a fitted effect of over 70% in size; also: potency is read from the fitted curve at half-maximal effect
Summary of the method: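 Unlinked Zika NS2B hydrophilic domain–NS3 protease complex at 25 nM in 10 mM Tris-HCl pH 8.0, 0.01% Tween 20, with an AMC peptide substrate. Fluorescence change (340/450 nm) over 15 min at room temperature, normalized to controls, fitted to 4-parameter Hill.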

[9] = test system: Zika virus NS2B-NS3 protease (unlinked); experiment: Optimization of GU AMC qHTS for Zika virus inhibitors: Unlinked NS2B-NS3 protease assay (AID 1347151); also: nearly all actives have a fitted effect of over 80% in size; also: potency is read from the fitted curve at half-maximal effect
Summary of the method: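 Fluorescence gain (340/450 nm) over 15 min at room temperature, ~20% conversion, gave percent inhibition fitted to a 4-parameter Hill equation; enzyme was unlinked NS2B-NS3 (25 nM final), pH 8.0 Tris buffer.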

Furin (Homo sapiens) = Furin (Homo sapiens) (UniProt P09958); experiment: Furin counterscreen qHTS for Zika virus inhibitors (AID 1347149); also: nearly all actives have a fitted effect of over 70% in size; also: potency is read from the fitted curve at half-maximal effect
Sequence of Furin (Homo sapiens) (P09958 whole entry, looked up): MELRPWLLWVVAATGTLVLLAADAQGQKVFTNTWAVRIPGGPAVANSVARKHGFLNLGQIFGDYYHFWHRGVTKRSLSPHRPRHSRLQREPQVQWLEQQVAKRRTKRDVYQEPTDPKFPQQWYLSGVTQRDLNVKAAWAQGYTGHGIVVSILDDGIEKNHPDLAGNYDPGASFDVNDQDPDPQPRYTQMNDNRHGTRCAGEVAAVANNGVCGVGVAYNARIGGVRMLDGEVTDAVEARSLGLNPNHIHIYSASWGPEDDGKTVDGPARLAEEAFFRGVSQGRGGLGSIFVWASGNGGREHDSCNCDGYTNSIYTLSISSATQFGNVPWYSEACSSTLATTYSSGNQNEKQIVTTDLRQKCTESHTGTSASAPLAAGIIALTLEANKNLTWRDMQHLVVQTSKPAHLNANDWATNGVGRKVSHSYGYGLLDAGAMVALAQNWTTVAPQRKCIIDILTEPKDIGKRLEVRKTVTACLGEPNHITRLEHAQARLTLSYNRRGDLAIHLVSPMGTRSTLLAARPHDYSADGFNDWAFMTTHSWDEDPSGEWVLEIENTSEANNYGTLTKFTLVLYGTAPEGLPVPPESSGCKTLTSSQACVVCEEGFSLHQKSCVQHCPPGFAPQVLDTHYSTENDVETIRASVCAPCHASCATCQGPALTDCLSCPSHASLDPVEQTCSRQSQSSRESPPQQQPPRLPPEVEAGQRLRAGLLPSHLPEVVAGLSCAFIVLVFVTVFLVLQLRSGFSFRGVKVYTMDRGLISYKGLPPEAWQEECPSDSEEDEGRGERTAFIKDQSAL
Summary of the method: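 Counterscreen measures cleavage of 2 microM BOC-RVRR-AMC, below its ~15 microM Km, by 5 nM full-length human furin at pH 7.0 after a 15-min compound preincubation. Inhibition derives from the 15-min fluorescence increase at 37C.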

[10] = Confirmatory screen NINDS Rhodamine qHTS for Zika virus inhibitors (AID 1347161);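 also: purified Zika NS2B-NS3 protease with linked NS2B cofactor domain and Rhodamine110 peptide substrate; series mostly up to about 110 µM; nearly all actives have a fitted effect of over 60% in size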
Summary of the method: (§2)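 Each compound, titrated, sat 15 min with 25 nM linked protease before 1.5 microM Rhodamine110 substrate went in. Fluorescence gain over the next 15 min, in pH 8.0 Tris with Tween 20, gave Hill-fitted curves.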

[11] = test system: Zika virus NS2B-NS3 protease (unlinked complex); experiment: Primary screen GU Rhodamine qHTS for Zika virus inhibitors: Unlinked NS2B-NS3 protease assay (AID 1347159); also: nearly all actives have a fitted effect of over 60% in size; also: potency is read from the fitted curve at half-maximal effect
Summary of the method: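 In dose–response format, inhibition of unlinked protease (25 nM) was measured with 1.5 microM bis-peptide Rhodamine110 substrate. Aprotinin served as the intraplate control.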

[12] = test system: Zika virus NS2B-NS3 protease (linked construct); experiment: Primary screen NINDS Rhodamine qHTS for Zika virus inhibitors (AID 1347160); also: nearly all actives have a fitted effect of over 55% in size; also: potency is read from the fitted curve at half-maximal effect
Summary of the method: as §2

[13] = test system: Zika virus NS2B-NS3 protease (linked construct); experiment: Confirmatory screen NINDS AMC qHTS for Zika virus inhibitors (AID 1347152); also: nearly all actives have a fitted effect of over 70% in size; also: potency is read from the fitted curve at half-maximal effect
Summary of the method: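 IC50s from 4-parameter Hill fits of percent inhibition, based on AMC fluorescence gain (340/450 nm) over 15 min with 10 microM Bz-Nle-KRR-AMC. Enzyme: 1 nM linked NS2B-NS3 in Tris-HCl pH 8.0; 15-min compound preincubation.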

[14] = test system: Zika virus NS2B-NS3 protease (unlinked complex); experiment: Confirmatory screen GU AMC qHTS for Zika virus inhibitors (AID 1347153); also: nearly all actives have a fitted effect of over 70% in size
Summary of the method: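 Unlinked NS2B-NS3 complex (25 nM) in 10 mM Tris-HCl pH 8.0, 0.01% Tween 20 preincubated 15 min with compound, then 10 microM Bz-Nle-KRR-AMC (Km 18.3 µM). Fluorescence change over 15 min, normalized, Hill-fitted.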

[15] = target: N-terminal Xaa-Pro-Lys N-methyltransferase 1 (Homo sapiens) (UniProt Q9BV86); experiment: qHTS Assay for Inhibitors of N-terminal methyltransferase 1 (NTMT1): LOPAC validation of the NTMT1 SAHH-coupled ThioGlo3 Assay (AID 1347143); also: potency is read from the fitted curve at half-maximal effect
Sequence of N-terminal Xaa-Pro-Lys N-methyltransferase 1 (Homo sapiens) (Q9BV86 whole entry, looked up): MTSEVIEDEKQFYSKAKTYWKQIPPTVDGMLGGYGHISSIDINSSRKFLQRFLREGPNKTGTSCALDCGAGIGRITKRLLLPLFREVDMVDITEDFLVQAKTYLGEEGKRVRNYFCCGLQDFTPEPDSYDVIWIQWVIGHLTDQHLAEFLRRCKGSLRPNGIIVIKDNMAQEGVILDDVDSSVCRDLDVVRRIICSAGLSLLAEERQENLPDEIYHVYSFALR
Summary of the method: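 Steps: dispense 125nM NTMT1; pin-transfer test compounds at several concentrations, with 1uM RCC1-6 peptide as control; incubate 1 min; start with reagent holding 100uM SAM, 10uM SAHH, 15uM ThioGlo3; read at 0 and 30 min.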

[16] = Confirmatory screen GU Rhodamine qHTS for Zika virus inhibitors qHTS (AID 1347157)
Summary of the method: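 Compounds, tested up to 114 microM, were incubated for 15 minutes with 25 nM unlinked NS2B-NS3 protease at pH 8.0. Cleavage of 1.5 microM Rhodamine110 substrate was then followed by fluorescence for 15 minutes.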

[17] = test system: Zika virus NS2B-NS3 protease (linked); experiment: 384 well plate NINDS AMC confirmatory qHTS for Zika virus inhibitors (AID 1347163); also: potency is read from the fitted curve at half-maximal effect; nearly all actives have a fitted effect of over 50% in size
Summary of the method: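 Fluorescence at 355/460 nm was read after 25 minutes of cleavage of 30 microM Ac-VKTGKR-AMC at room temperature, in the dark. Before substrate addition, compounds (up to 1 mM final) sat ~15 minutes with 5, 30 or 60 nM linked protease. Signals were normalized to no-enzyme and no-inhibitor wells.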

[18] = test system: Zika virus NS2B-NS3 protease (linked construct); experiment: 384 well plate NINDS Rhodamine confirmatory qHTS for Zika virus inhibitors (AID 1347164);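 also: fluorescence from protease cleavage of Ac-LKRR-rhodamine 110 substrate; top concentration of the series differs between compounds; nearly all actives have a fitted effect of over 65% in size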
Summary of the method: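 Fluorescence at 485/538 nm was measured 25 minutes after adding 10 microM Ac-LKRR-Rd substrate, in the dark at room temperature. The protease (5, 30 or 60 nM final) had been preincubated ~15 minutes with compound; aprotinin as control.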

Measured: Potency

C[C@]1(c2nc3c(C(N)=O)cccc3[nH]2)CCCN1
inactive: [1] | [2] | [3] | [4] | [5] | [6] | [7] | [8]

Cc1cn[nH]c1
inactive: [1] | [2] | [3] | [4] | [5] | [6] | [7] | [9] | [8]

COCC(=O)NCC=Cc1ccc2ncnc(Nc3ccc(Oc4ccc(C)nc4)c(C)c3)c2c1
active: [2] 18.5 µM | [6] 42.7 µM | Furin (Homo sapiens) 30.3 µM
inactive: [3] | [10]

COc1cc(Nc2ncc3c(n2)-c2ccc(Cl)cc2C(c2c(F)cccc2OC)=NC3)ccc1C(=O)O
active: [1] 10.4 µM | [5] 18.5 µM | [11] 20 µM
inactive: [3] | [4] | [6] | [8] | [12]

COc1ccc(-c2ccc3c(N4CCOC[C@H]4C)nc(N4CCOC[C@H]4C)nc3n2)cc1CO
active: [1] 0.329 µM | [2] 0.233 µM | [5] 0.928 µM | [6] 2.08 µM | [7] 0.526 µM | [8] 6.81 µM

Cc1c(CN2CCN(C(=O)C(C)C)CC2)sc2c(N3CCOCC3)nc(-c3cnc(N)nc3)nc12
inactive: [8]
active: [1] 0.737 µM | [2] 0.414 µM | [3] 2.08 µM | [4] 0.827 µM | [5] 0.928 µM | [6] 1.04 µM | [7] 1.05 µM

COc1ccc(-c2ccc3c(N4CCOCC4)nc(N4C[C@@H](C)O[C@@H](C)C4)nc3n2)cc1CO
active: [1] 1.65 µM | [2] 0.657 µM | [3] 1.31 µM | [4] 1.31 µM | [7] 8.33 µM | Furin (Homo sapiens) 24.1 µM | [13] 27.1 µM | [14] 27.1 µM | [8] 19.2 µM

CCCS(=O)(=O)Nc1ccc(F)c(C(=O)c2c[nH]c3ncc(-c4ccc(Cl)cc4)cc23)c1F
inactive: [3] | [7] | [8] | [12]
active: [1] 23.3 µM | [2] 13.1 µM

O=C(NOC[C@H](O)CO)c1ccc(F)c(F)c1Nc1ccc(I)cc1F
inactive: [3] | [4] | [5] | [6] | [8]
active: [1] 1.31 µM | [11] 22.4 µM

CNCc1ccc(-c2[nH]c3cc(F)cc4c3c2CCNC4=O)cc1
inactive: [1] | [3] | [4] | [5] | [6] | [11] | [12]
active: [2] 16.5 µM | [8] 24.1 µM

Nc1nc2[nH]cc(CCc3ccc(C(=O)N[C@@H](CCC(=O)O)C(=O)O)cc3)c2c(=O)[nH]1
inactive: [1] | [2] | [3] | [4] | [6] | [7] | [8]

CCC(C)n1ncn(-c2ccc(N3CCN(c4ccc(OC[C@H]5CO[C@](Cn6cncn6)(c6ccc(Cl)cc6Cl)O5)cc4)CC3)cc2)c1=O (stereo not given in full)
inactive: [3] | [4] | [5] | [8] | [11] | [12]
active: [2] 11.7 µM | [7] 14.8 µM

O=NN(CCCl)C(=O)NCCCl
inactive: [1] | [2] | [3] | [4] | [5] | [6] | [7] | [9] | [8]

Cc1ccc(N(CC2=NCCN2)c2cccc(O)c2)cc1
inactive: [15] | [9] | [8]

Cc1cnc(NC(=O)C2=C(O)c3ccccc3S(=O)(=O)N2C)s1
inactive: [15] | [9] | [8]

CN(C)c1ccc(C2Nc3ccc4ccccc4c3C3=C2C(=O)CC(C)(C)C3)cc1Br (stereo not given)
inactive: [3] | [8] | [11] | [12]

CCOc1cc(N2CCC(O)CC2)ccc1Nc1ncc2c(n1)N(C)c1ccccc1C(=O)N2C
inactive: [8]
active: [7] 7.43 µM

CC(C)NCC(O)COc1ccc(COCCOC(C)C)cc1 (stereo not given)
inactive: [15] | [9] | [8]

O=C(Nc1nc2ccccc2n1CCN1CCOCC1)c1cccc([N+](=O)[O-])c1
inactive: [15] | [9] | [8]

Clc1cccc(Cl)c1NC1=NCCN1
inactive: [15] | [9] | [8]

CCCCNc1cc(C(=O)O)cc(S(N)(=O)=O)c1Oc1ccccc1
active: [15] 50.1 µM | Furin (Homo sapiens) 27 µM | [9] 29.9 µM | [13] 27.1 µM
inactive: [14]

CC(C)(Sc1ccc(CCN(CCCCC2CCCCC2)C(=O)NC2CCCCC2)cc1)C(=O)O
active: [9] 15 µM | [16] 1.97 µM | [11] 3.55 µM | [12] 3.98 µM | [17] 3.16 µM
inactive: [15] | Furin (Homo sapiens) | [18]

CCOC(=O)N1CCC(=C2c3ccc(Cl)cc3CCc3cccnc32)CC1
inactive: [15] | [9] | [8]

c1ccc([C@H]2CN3CCSC3=N2)cc1
inactive: [15] | [9] | [8]

Cc1[nH]c(=O)c(C#N)cc1-c1ccc2nccn2c1
active: [15] 50.1 µM | [9] 21.2 µM
inactive: Furin (Homo sapiens) | [13] | [14] | [8] | [10]

Cc1ccccc1C(OCCN(C)C)c1ccccc1 (stereo not given)
inactive: [15] | [9] | [8]

O=C1CCc2cc(OCCCCc3nnnn3C3CCCCC3)ccc2N1
inactive: [15] | [9] | [8]

Cn1cnc([N+](=O)[O-])c1Sc1ncnc2nc[nH]c12
inactive: [3] | [5] | [15] | Furin (Homo sapiens) | [9] | [8]
active: [6] 4.24 µM

O=c1n(CCCN2CCN(c3cccc(Cl)c3)CC2)nc2ccccn12
active: [15] 79.4 µM | Furin (Homo sapiens) 24.1 µM | [9] 26.7 µM | [13] 24.1 µM | [8] 26.7 µM
inactive: [10]
